IL-1B inflam inh = inhibitors of inflammasome signaling (IL-1 beta secretion); activity change, % at 57.5 µM; THP-1 LPS/ATP IL-1B secretion, AlphaLISA, 16 h; active compounds read low; actives 4.7% (n = 360,000); AID 743279; in the data active = activity change below about -50%; inconclusive = mostly about -30% to -49%
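Secreted IL-1B measured by AlphaLISA bead assay after 16 h compound exposure of THP-1 cells; compounds (final up to 57.5 uM) added 1 h before LPS (250 ng/mL) and ATP (1.25 mM) stimulation; lower signal means less secretion.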
ELG1 repair inh = inhibitors of ELG1-dependent DNA repair in HEK293T cells. HEK293T ELG1-luciferase reporter, luminescence, 16 h; DNA damage induced by 5-fluorouridine. Potency, µM (top dose mostly 46.1 µM), for inactives: top-dose activity change, negative = inhibition, usual class: inhibitors. actives 2.3% (n = 330,000). AID 504467; also: potency is read from the fitted curve at half-maximal effect; nearly all actives have a fitted effect of over 55% in size
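Reporter activity after DNA damage by 5-fluorouridine is monitored. Compound-treated cells incubate 16 hr at 37 °C, then ONE-Glo is added for 30 min before luminescence reading.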
HT1080 IDH1KD tx = toxicity to HT-1080 IDH1 knockdown cells (counter line); AID 686971; actives 2% (n = 360,000); HT-1080 IDH1 knockdown viability, ATP luminescence, 48 h; Potency, µM (highest dose often 46.1 µM), for the others: at the highest dose activity, negative = toxicity, usual class: cytotoxic;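 also: potency is read from the fitted curve at half-maximal effect; 0% = DMSO wells and -100% = cell-free medium wells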
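CellTiter-Glo luminescence after 48 h compound exposure at 37 degrees C of IDH1-knockdown HT-1080 cells in 5% FBS RPMI. %Activity scaled between DMSO wells and cell-free media wells, with curves fitted and assigned curve classes.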
HT1080-NT tox = kills 2HG-producing HT-1080-NT fibrosarcoma cells; actives 1.6% (n = 360,000); HT-1080-NT fibrosarcoma viability, CellTiter-Glo ATP luminescence, 48 h; Potency, µM (doses to about 46.1 µM), without a hit: at the top dose activity, negative = less viability, hits mostly cytotoxic;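 also: NT is the 2HG producing partner of a matched IDH1 knockdown line; potency is read from the fitted curve at half-maximal effect; 0% = DMSO-treated cells and -100% = media-only wells without cells; nearly all actives have a fitted effect of over 55% in size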
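HT-1080-NT fibrosarcoma cells (2HG-overproducing), 750 cells/well in RPMI with 5% FBS, dosed after 2 h and incubated 48 h at 37C. CellTiter-Glo luminescence normalized to DMSO and no-cell wells; concentration-response curves fitted and classed.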
DT40 TDP1 no CPT = qHTS for Inhibitors of human tyrosyl-DNA phosphodiesterase 1 (TDP1): qHTS in cells in absence of CPT | actives 15% (n = 420,000) | DT40 Tdp1-/- hTDP1 cells, no CPT, ATP luminescence, 48 h | Potency, µM (doses to about 46.2 µM), for inactives: top-dose activity change, negative = growth inhibition, hits mostly inhibitors; also: potency is read from the fitted curve at half-maximal effect; nearly all actives have a fitted effect of over 55% in size
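Readout: luminescence from CellTiter-Glo after 30 min in the dark at RT. Cells: DT40 Tdp1-/- with stable hTDP1, 400/well. Exposure: compounds alone, ≥48 hr, 37 °C.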
DT40 TDP1 CPT = DT40-hTDP1 cell growth loss with CPT; chicken DT40 Tdp1-/-;hTDP1 cells + 20 nM CPT, ATP luminescence, 48 h; Potency, µM (top dose mostly 46.2 µM), inactives show at the top dose activity change, negative = growth inhibition, hits mostly inhibitors; actives 12% (n = 420,000); also: potency is read from the fitted curve at half-maximal effect; nearly all actives have a fitted effect of over 55% in size
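Chicken DT40 Tdp1-/- cells complemented with human TDP1, 400 cells/well, exposed to compounds plus 20 nM camptothecin for at least 48 h at 37 C; viability read as ATP content by CellTiter-Glo luminescence.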
An asterisk follows results filed as active; ? = inconclusive; . = no result shown; [ ] = dose if it differs, or a comment. Only some compounds are listed: those with a hit (about 19% of all), similar ones and a draw of the others. Unless noted, calls follow the shape of the dose curve; as a rule, active = well fitted curve in the direction sought with a large enough effect; inconclusive = small, poorly fitted or top-dose-only effect, or another doubt; inactive = no such curve, though single readings can be large; an effect the other way counts as inactive or inconclusive. Unless noted, % is scaled to controls: 0 for no effect and ±100 for the full control effect.

SMILES	IL-1B inflam inh	ELG1 repair inh	HT1080 IDH1KD tx	HT1080-NT tox	DT40 TDP1 no CPT	DT40 TDP1 CPT
O=C(NCCCc1ccc(F)cc1)C1CCC(=O)N(CCN2CCOCC2)C1 (stereo unspecified)	4.7	-3.3%	1.8%	0.1%	3.7%	6.8%
CC1(Oc2cccc(Cl)c2)CCN(Cc2ccc(OC(F)(F)F)cc2)C1 (stereo unspecified)	22.0	.	14.0%	?	-29.4%	-18.8%
COc1cc(OC)cc(-c2nnc(NC(=O)c3ccc4c(c3)OCCO4)o2)c1	-2.8	26.7%	-3.3%	7.3%	8.2µM*	10.3µM*
COc1cc(S(=O)(=O)Nc2ccc(C)cc2)ccc1N=Cc1c(C)[nH]n(-c2ccccc2)c1=O	?	?	-20.4%	-13.1%	?	9.2µM*
COc1ccc(-c2nc3c4ccccc4ccn3c2Cc2ccccc2)cc1OC	-14.5	.	?	?	16.4µM*	?
Cc1cc(C)c2oc(-c3cccc(NC(=O)COc4ccc(Cl)cc4C)c3C)nc2c1	.	.	.	.	-0.9%	5.01µM*
N#Cc1ccc(CN2CC[C@@]3(CCCN(C(=O)c4cnccn4)C3)C2)cc1	.	.	.	.	-4.9%	1.4%
O=C(O)CCC/C=C\C[C@@H]1[C@@H](/C=C/[C@@H](O)COc2cccc(C(F)(F)F)c2)[C@H](O)C[C@@H]1O	.	.	.	.	0.0%	2.2%
Cc1ccc(S(=O)(=O)CCC(=O)Nc2ccc(F)cc2)cc1	-15.6	5.1%	1.3%	-9.0%	3.8%	-0.9%
CC(C)(C)c1ccc(S(=O)(=O)c2cnc(SCC(=O)Nc3ccc4c(c3)OCCO4)[nH]c2=O)cc1	.	.	.	.	2.7%	-1.6%
COc1cccc(-c2nnc(SCC(=O)N3CC(C)CC(C)C3)o2)c1 (stereo unspecified)	-29.5	-11.6%	-1.0%	1.9%	20.6µM*	?
Cc1ccc(C2(c3ccccc3)NC(=O)N(CC(=O)NCc3ccccc3)C2=O)cc1C (stereo unspecified)	?	?	-16.5%	-20.1%	23.1µM*	?
Nc1ccc(/C=C/C(=O)c2ccco2)cc1	-22.9	?	1.3%	12.0%	?	-18.7%
COc1ccc(-c2cc3onc(-c4c(Cl)cccc4Cl)c3c(=O)n2C)cc1	21.4	?	-2.0%	-2.9%	?	?
COc1ccccc1C(=O)Nc1nnc(SCc2cc(=O)n3ccc(C)cc3n2)s1	.	.	.	.	0.7%	0.1%
CC1Sc2ccc(C(=O)O)cc2NC1=O (stereo unspecified)	-8.6	16.5%	-3.9%	-4.6%	-5.3%	-8.5%
COc1ccc(-c2sc3cc4c(cc3c2C#Cc2cncn2C)OCO4)cc1	-3.6	-13.9%	-1.0%	-1.4%	14.6µM*	25.9µM*
Cc1ccc(-c2csc(NC(=O)CSC3=NCCS3)n2)cc1	?	?	-2.8%	-3.6%	-28.7%	?
O=C(c1ccccc1NS(=O)(=O)c1ccc(F)cc1)N1CCOCC1	-0.4	12.0%	4.1%	3.6%	-5.4%	0.2%
Cc1ccc2c(c1)C(c1ccccc1)N(C(=O)c1ccc(Br)cc1)CC(=O)N2 (stereo unspecified)	-27.5	?	6.6%	18.9%	9.9%	5.2%
CC(=O)c1cc(-c2ccc(F)cc2)n(CCC(=O)NC(C)(C)C)c1C	26.8	0.6%	0.5%	5.5%	12.1%	9.1%
CNC(C)C#Cc1c(-c2cc(OC)c(OC)c(OC)c2)noc1C (stereo unspecified)	33.5	?	-2.2%	-15.6%	15.8µM*	?
CC1(C(=O)NS(=O)(=O)c2ccc(C#N)cc2)CCN1C(=O)CC1CCCCC1 (stereo unspecified)	40.4	.	29.3%	7.1%	-9.4%	-10.1%
O=C(Nc1nnc(-c2ccncc2)o1)c1ccc2ccccc2c1	31.4	-5.1%	-11.8%	-12.1%	7.31µM*	8.2µM*

Screening results: PubChem BioAssay, National Center for Advancing Translational Sciences (NCATS)
